In PubChem BioAssay (EPA / NIEHS):
Calls of active or inactive are those of the source. The calls were made as follows: active = hit-call score of the fitted dose curve at least 0.9, where 1 is the maximum; inactive = score below 0.9.

Tests used:
[1] = read-out: Matrix Metallopeptidase 1 (MMP1), MMP1 (gene 4312); test: BSK_BE3C_MMP1: BioMAP Diversity Plus: BE3C Assay for Matrix Metallopeptidase 1 (MMP1) Biomarker Activity (AID 2283024); details: primary human bronchial epithelial cells; actives raise or lower the signal
Outline: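 In this multiplexed primary-cell system, human bronchial epithelium received chemicals for 24 h before an ELISA for MMP1. Values reflect bidirectional fits normalised to the DMSO baseline.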

[2] = read-out: Pselectin, SELP (gene 6403); test: BSK_4H_Pselectin: BioMAP Diversity Plus: 4H Assay for Pselectin Biomarker Activity (AID 2283026); details: primary human endothelial cells (HUVEC); actives raise or lower the signal
Outline: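 Bidirectional fits against DMSO gave the endpoint. Cells: primary human umbilical vein endothelium, chemical-treated for 24 h before ELISA detection of P-selectin.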

[3] = BSK_4H_SRB: Viability Assessment in the BioMAP Diversity Plus: 4H Assay (AID 2283027); details: primary human endothelial cells (HUVEC);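 also: cells exposed to compound for 24 h before staining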;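 as to AC50: curves fitted both ways versus DMSO so AC50 may be loss or gain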
Outline: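 Cytotoxicity readout: sulforhodamine B (0.1%) staining of total protein after 10% TCA fixation, measured at 560 nm in human umbilical vein endothelium at 24 h. DMSO set the baseline; fitting was bidirectional.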

[4] = BSK_BE3C_SRB: Viability Assessment in the BioMAP Diversity Plus: BE3C Assay (AID 2283028); details: primary human bronchial epithelial cells
Outline: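 Cytotoxicity read-out: SRB (0.1%) staining of TCA-fixed (10%) human lung bronchial epithelial cells, absorbance 560 nm, 24 h post-dosing. Curves fitted both directions relative to DMSO.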

[5] = read-out: Thrombomodulin, THBD (gene 7056); test: BSK_3C_Thrombomodulin: BioMAP Diversity Plus: 3C Assay for Thrombomodulin Biomarker Activity (AID 2283029); details: primary human endothelial cells (HUVEC); actives raise or lower the signal
Outline: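 In a multiplexed primary-cell system, human umbilical vein endothelium received chemical and was assayed 24 h later for thrombomodulin by ELISA. Parallel cultures were SRB-stained (0.1% SRB after 10% TCA fixation, read at 560 nm) to flag cytotoxicity.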

[6] = read-out: Urokinase-type plasminogen activator receptor (uPAR), PLAUR (gene 5329); test: BSK_4H_uPAR: BioMAP Diversity Plus: 4H Assay for Urokinase-type plasminogen activator receptor (uPAR) Biomarker Activity (AID 2283030); details: primary human endothelial cells (HUVEC); actives raise or lower the signal
Outline: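 uPAR level read by ELISA on HUVEC cultures (BioMAP 4H) 24 h post-dosing, analyzed for gain or loss relative to DMSO. Parallel SRB staining assessed overt cytotoxicity.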

[7] = read-out: Vascular endothelial growth factor receptor 2 (Homo sapiens) (UniProt P35968); test: BSK_4H_VEGFRII: BioMAP Diversity Plus: 4H Assay for Vascular endothelial growth factor receptor 2 (VEGFR2) Biomarker Activity (AID 2283031); details: primary human endothelial cells (HUVEC); actives raise or lower the signal
Outline: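 Measured by ELISA after 24 h of compound treatment: VEGFR2 on primary human umbilical vein endothelial cells, fitted in both directions relative to DMSO. Parallel cultures received SRB staining (560 nm) for overt cytotoxicity.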

[8] = read-out: Human Leukocyte Antigen - DR isotype (HLADR), HLA-DRA (gene 3122); test: BSK_BE3C_HLADR: BioMAP Diversity Plus: BE3C Assay for Human Leukocyte Antigen - DR isotype (HLADR) Biomarker Activity (AID 2283032); details: primary human bronchial epithelial cells; actives raise or lower the signal
Outline: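 BioMAP BE3C format: human bronchial epithelium, 24 h compound treatment, ELISA detection of HLA-DR, with bidirectional analysis relative to DMSO.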

[9] = read-out: Vascular cell adhesion molecule 1 (VCAM1), VCAM1 (gene 7412); test: BSK_4H_VCAM1: BioMAP Diversity Plus: 4H Assay for Vascular cell adhesion molecule 1 (VCAM1) Biomarker Activity (AID 2283033); details: primary human endothelial cells (HUVEC); actives raise or lower the signal;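 also: cell-surface VCAM-1 protein measured by ELISA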
Outline: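 In this human endothelial (HUVEC) system, biomarker ELISA was run 24 h after compound addition, and total protein in parallel wells was assessed by SRB at 560 nm; DMSO served as negative control.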

[10] = read-out: Interferon-gamma inducible Protein 10 (IP10), CXCL10 (gene 3627); test: BSK_BE3C_IP10: BioMAP Diversity Plus: BE3C Assay for Interferon-gamma inducible Protein 10 (IP10) Biomarker Activity (AID 2283034); details: primary human bronchial epithelial cells; actives raise or lower the signal
Outline: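 BE3C cells (human bronchial epithelial, primary); 24 h exposure; ELISA for IP-10; DMSO-referenced bidirectional fit.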

[11] = read-out: Monokine induced gamma interferon (MIG), CXCL9 (gene 4283); test: BSK_BE3C_MIG: BioMAP Diversity Plus: BE3C Assay for Monokine induced gamma interferon (MIG) Biomarker Activity (AID 2283035); details: primary human bronchial epithelial cells; actives raise or lower the signal;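 also: MIG protein measured by ELISA in BE3C cultures after 24 h of dosing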
Outline: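 hu bronchial epithelial 1° cells, 24 h cpd; MIG by ELISA; bidirectional fit, DMSO = baseline.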

[12] = read-out: Transforming growth factor beta 1 (TGFb1), TGFB1 (gene 7040); test: BSK_BE3C_TGFb1: BioMAP Diversity Plus: BE3C Assay for Transforming growth factor beta 1 (TGFb1) Biomarker Activity (AID 2283036;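 also: TGF-b1 protein level measured by ELISA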); details: primary human bronchial epithelial cells; actives raise or lower the signal
Outline: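 TGF-b1 measured via ELISA, 24 h after chemical dosing of human bronchial epithelial cells (BE3C). Overt cytotoxicity assessed in parallel by SRB (0.1%, TCA-fixed, 560 nm); analysis bidirectional relative to DMSO.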

[13] = read-out: Plasminogen activator inhibitor-1 (PAI1), SERPINE1 (gene 5054); test: BSK_BE3C_PAI1: BioMAP Diversity Plus: BE3C Assay for Plasminogen activator inhibitor-1 (PAI1) Biomarker Activity (AID 2283037); details: primary human bronchial epithelial cells; actives raise or lower the signal
Outline: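 In this multiplexed primary-cell system, bronchial epithelial cells receive test chemical and are sampled at 24 h. PAI-1 is read by ELISA, with DMSO serving as negative control for bidirectional fitting.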

[14] = read-out: urokinase plasminogen activator (uPA), PLAU (gene 5328); test: BSK_BE3C_uPA: BioMAP Diversity Plus: BE3C Assay for urokinase plasminogen activator (uPA) Biomarker Activity (AID 2283038); details: primary human bronchial epithelial cells; actives raise or lower the signal;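 also: uPA protein level quantified by ELISA in cell cultures; uPA read one day after compound addition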
Outline: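 ELISA for uPA on human primary bronchial epithelial cultures 24 h post-treatment, gain or loss against DMSO. Parallel SRB staining (0.1% after 10% TCA fixation, 560 nm) assessed overt cytotoxicity.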

[15] = read-out: Urokinase-type plasminogen activator receptor (uPAR), PLAUR (gene 5329); test: BSK_BE3C_uPAR: BioMAP Diversity Plus: BE3C Assay for Urokinase-type plasminogen activator receptor (uPAR) Biomarker Activity (AID 2283039); details: primary human bronchial epithelial cells; actives raise or lower the signal;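 also: uPAR protein level measured by ELISA on the cells; cells exposed to compound for one day before measurement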
Outline: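 Chemically treated human bronchial epithelial cells (lung primary) are assayed for uPAR by ELISA after 24 h, with data fitted in both directions using DMSO as negative control.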

[16] = read-out: Interleukin-6 (IL6), IL6 (gene 3569); test: BSK_CASM3C_IL6: BioMAP Diversity Plus: CASM3C Assay for Interleukin-6 (IL6) Biomarker Activity for (AID 2283040); details: primary human coronary artery smooth muscle cells; actives raise or lower the signal
[17] = read-out: Tissue plasminogen activator (tPA), PLAT (gene 5327); test: BSK_BE3C_tPA: BioMAP Diversity Plus: BE3C Assay for Tissue plasminogen activator (tPA) Biomarker Activity (AID 2283041); details: primary human bronchial epithelial cells; actives raise or lower the signal;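 also: tPA level quantified by ELISA one day after compound addition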
Outline: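 Using human lung primary bronchial epithelial cells, tPA was measured by ELISA 24 h after dosing; data fitted relative to DMSO.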

[18] = read-out: Interleukin-8 (IL8), CXCL8 (gene 3576); test: BSK_CASM3C_IL8: BioMAP Diversity Plus: CASM3C Assay for Interleukin-8 (IL8) Biomarker Activity (AID 2283042); details: primary human coronary artery smooth muscle cells; actives raise or lower the signal;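 also: IL-8 protein level quantified by ELISA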
[19] = read-out: Human Leukocyte Antigen - DR isotype (HLADR), HLA-DRA (gene 3122); test: BSK_CASM3C_HLADR: BioMAP Diversity Plus: CASM3C Assay for Human Leukocyte Antigen - DR isotype (HLADR) Biomarker Activity (AID 2283043); details: primary human coronary artery smooth muscle cells; actives raise or lower the signal;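 also: cell-surface HLA-DR protein level quantified by ELISA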

Measured: AC50

N#CC(Br)Br
inactive: all assays above

Nc1ccc([N+](=O)[O-])cc1
inactive: all assays above

CCC(C)c1ccc(O)cc1 (stereo not given)
inactive: all assays above

CC(C)(C)C(O)(CCc1ccc(Cl)cc1)Cn1cncn1 (stereo not given)
not listed: [6]
inactive: all other assays above

O=C(Nc1ccccc1)c1ccccc1I
not listed: [12]
inactive: all other assays above

CN(C)c1ccc(C(=O)c2ccc(N(C)C)cc2)cc1
active: [3] 1560 nM
not listed: [12]
inactive: all other assays above

CC(C)(C)OOC(=O)c1ccccc1
inactive: all assays above
